According to PubChem BioAssay AID449762 (Southern Research Specialized Biocontainment Screening …, 2010):
About 1,900 (0.58%) of roughly 330,000 compounds were called active. Not shown: some 4% with an inconclusive outcome. A selection follows. Entries with a potency or affinity are not part of this list. Unmarked numbers belong to inactive results. No stated cut-off is given here; in the data, inconclusive means inhibition above about 70% without an active follow-up result; inactive means below that.

Test: M. tuberculosis growth inhibition, HTS (AID 449762);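 further: bacterial growth assessed after seven days of incubation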
Settings: M. tuberculosis H37Rv growth inhibition, 7H9 media; at 25 µM; stronger effect = higher value

Row | Compound | inhibition [%]
1 | CCCCc1c(O)nc(SCC(=O)N2CCCCC2)[nH]c1=O | 17.7
2 | COc1ccc(-c2nnc(SCC(=O)NC3CCCC3)n2C)cc1 | -3.82
3 | Cc1ccc(C(=O)/C=C/c2ccccc2)o1 | 4.37
4 | Cc1ccc(C(=O)/C=C/c2ccc3c(c2)OCO3)o1 | 1.84
5 | CC1CCCCN1S(=O)(=O)c1cccc2nonc12 (stereo not drawn) | -1.08
6 | CCC(CC)NC(=O)c1cc2c(C)nn(Cc3ccccc3Cl)c2s1 | -1.27
7 | Cc1nn(Cc2ccccc2Cl)c2sc(C(=O)NC(C)(C)C)cc12 | 30.5
8 | CCCNC(=O)CCNC(=O)c1ccc(C(C)(C)C)cc1 | -4.92
9 | CCCCNC(=O)CCNC(=O)c1ccc(C(C)(C)C)cc1 | -8.34
10 | O=C(CSc1nnc(-c2c[nH]c3ccccc23)o1)N(Cc1ccccc1)c1ccc(F)cc1 | -6.56
11 | Cc1nc(SCc2nc3ccccc3[nH]2)c2oc3ccc(Br)cc3c2n1 | 18
12 | Cc1ccccc1CN1C(=O)[C@H]2Cc3c([nH]c4ccccc34)C(C)(C)N2C1=O | -6.56
13 | Cc1ccccc1CN1C(=O)[C@@H]2Cc3c([nH]c4ccccc34)C(C)(C)N2C1=O | 8.29
14 | C/C=C(\C)C(=O)NCCN1C2=NC[C@H](C)N2C[C@@H]1Cc1ccc(OC)cc1 | 0.12
15 | COc1ccc(-c2cc(C3CCN(c4ccc(C(C)=O)cc4[N+](=O)[O-])CC3)[nH]n2)cc1 | 2.56
16 | COc1ccc(OC)c(-c2cc(C3CCN(c4cc(Cl)nc(N)n4)CC3)[nH]n2)c1 | -10.8
17 | Nc1nc(Cl)cc(N2CCC(c3cc(-c4ccc(Cl)cc4)n[nH]3)CC2)n1 | 4.43
18 | CC(=O)c1ccc(N2CCC(c3cc(-c4ccc(Cl)cc4)n[nH]3)CC2)c([N+](=O)[O-])c1 | -1.54
19 | Cc1cc(OCC(=O)NCc2ccccn2)c2c(C)c(Cc3ccccc3)c(=O)oc2c1 | 3.29
20 | O=C(CN(Cc1cccs1)C(=O)CN1C(=O)COc2ccccc21)NCc1ccco1 | -10.2
21 | COc1ccc(S(=O)(=O)N2CCN(C(=O)CCNC(=O)c3ccccc3Cl)CC2)cc1 | -12.2
22 | COc1cc(OC)nc(Oc2cc(/C=N/O)ccc2OC)n1 | 6.12
23 | O=C(O)c1ccccc1NS(=O)(=O)c1ccc(NN=Cc2ccc(F)cc2)c([N+](=O)[O-])c1 | 9.86
24 | OC1(c2ccc(F)cc2)CCN(Cc2nnnn2Cc2cccs2)CC1 | 5.23

Row | Compound | inhibition [%]
25 | O=C(O)CSc1nnnn1-c1ccc2c(c1)OCCO2 | -0.83
26 | CC(C)OC(=O)CSc1nnnn1-c1ccc2c(c1)OCCO2 | -0.39
27 | O=C(NCCC1=CCCCC1)C1CCN(S(=O)(=O)c2cccc(C(F)(F)F)c2)CC1 | 5.79
28 | Cc1cc(C)nc(NC(=O)CSc2nn(-c3ccccc3)c(=S)s2)n1 | -0.15
29 | CSc1nsc(SCCN2C(=O)c3ccccc3C2=O)n1 | 2.52
30 | CCOC(=O)CSc1snnc1C | -6.63
31 | CCOC(=O)CSc1nnc(-c2ccccc2)c(=O)[nH]1 | -2.8
32 | CCOC(=O)CSc1nn(C)c(=S)s1 | 0.33
33 | Nc1nnc(SCCN2C(=O)c3ccccc3C2=O)s1 | -1.41
34 | Cc1ccc(NC(=S)N(CCN(C)C)C(C)c2cccnc2)c(C)c1 (stereo not drawn) | 4.11
35 | COC(=O)c1cc(OC)c(OC)cc1NC(=O)c1c(-c2ccccc2Cl)noc1C | -3.97
36 | Cc1ccc(-c2csc(NC(=O)c3ccccc3Cl)c2C(=O)O)cc1 | 13.9
37 | CSc1cccc(NC(=O)C2C3C=CC4(O3)C2C(=O)N(CCCN2CCOCC2)C4C(=O)NC2CCCCC2)c1 (stereo not drawn) | 3.36
38 | O=C(c1ccccc1F)N1CCN(S(=O)(=O)c2ccc3ccccc3c2)CC1 | 7.72
39 | COc1ccc(NS(=O)(=O)c2cc(NC(=O)C3CC3)ccc2N2CCCCC2)cc1 | 1.69
40 | Cc1ccc2c(c1)c1c3n2CCN(C(=O)CN2CCN(C)CC2)C3CCC1 (stereo not drawn) | -3.37
41 | CC(=O)N1CCn2c3c(c4cc(C)ccc42)CCCC31 (stereo not drawn) | 4.84
42 | CC(C)CCN1CCN(CC(c2ccccc2)c2ccccc2)CC1CCO (stereo not drawn) | -4.44
43 | Cc1ccc(Cn2c(=N)c(C(=O)NCc3ccco3)cc3c(=O)n4ccccc4nc32)cc1 | 4.13
44 | COCCn1c(=N)c(C(=O)NCc2ccco2)cc2c(=O)n3cc(C)ccc3nc21 | 0.47
45 | COc1ccc(NC(=O)CN2CCN(c3nc(-c4ccc(F)cc4)cs3)CC2)c(OC)c1 | 8.68
46 | O=[N+]([O-])c1ccc(F)c(N=Cc2ccc(Br)s2)c1 | 1.92
47 | CCN(CC)C(=O)Oc1ccc2c(=O)c(-c3ccccc3)coc2c1 | 64.8
48 | COc1ccc(-c2coc3cc(OC(=O)N4CCOCC4)ccc3c2=O)cc1 | 10.6

Row | Compound | inhibition [%]
49 | CCOc1ccc(N(CC(=O)Nc2cc(C)cc(C)c2)S(C)(=O)=O)cc1 | 7.61
50 | N#C/C(=C/c1ccccc1[N+](=O)[O-])C(=O)NCc1ccco1 | -4.24
51 | CCCCSC1=NN1c1nc(N)nc(C)c1CC | -7.73
52 | CC1CN(C(=S)c2cccc([N+](=O)[O-])c2)CC(C)O1 (stereo not drawn) | -2.37
53 | CC1CN(C(=O)c2cc([N+](=O)[O-])cc([N+](=O)[O-])c2)CC(C)O1 (stereo not drawn) | -5.16
54 | Cc1nn(CC(C)C(=O)N2CCN(S(=O)(=O)c3ccc(Cl)cc3)CC2)c(C)c1C (stereo not drawn) | -2.72
55 | CCCCCCCCc1nc(SC(C)C(=O)O)n[nH]1 (stereo not drawn) | -1.56
56 | COc1ccc(C2Nc3ccccc3NC3=C2C(=O)CC(C)(C)C3)c(OC)c1OC (stereo not drawn) | 8.53
57 | COc1ccc(-c2nnc(NC(=O)CS(=O)(=O)c3ccc(F)cc3)o2)c(OC)c1 | 7.17
58 | COc1ccc(NC(=O)c2ccc([N+](=O)[O-])o2)cc1 | 6.03
59 | COc1ccc(S(=O)(=O)N(C)CC(=O)NCc2ccco2)cc1Cl | 2.22
60 | CCCn1nnc(NC(=O)COc2ccc(C3CCCCC3)cc2)n1 | -1.63
61 | CCCn1nnc(NC(=O)COc2ccccc2Cl)n1 | -5.02
62 | Cc1cc(C(=O)N(C)CC2CCCN(CCc3ccc(F)cc3)C2)c(C)o1 (stereo not drawn) | -2.12
63 | N=C1c2ccccc2CN1NC(=O)COc1ccc(Cl)cc1 | -8.46
64 | CCc1nn(CCCC(=O)N2CCc3ccccc3C2)c(=O)c2cc3occc3n12 | -0.11
65 | Cc1ccc(NC(=O)CSc2cn[nH]n2)cc1 | -2.03
66 | COc1cccc(NC(=O)CSc2nc(O)c(C)c(=O)n2-c2ccc(C)cc2)c1 | -11.9
67 | CCOc1ccc(-n2c(SCC(=O)Nc3ccc(C(=O)O)cc3)nc3ccccc3c2=O)cc1 | 1.72
68 | CC(=O)c1ccc(NC(=O)CSc2cn[nH]n2)cc1 | 4.87
69 | Cc1nnc(NC(=O)CSc2nnc(Cc3cccn3C)n2C)s1 | -5.68
70 | Cc1ccc(S(=O)(=O)N(C)C)cc1NC(=O)c1cccnc1Oc1ccccc1 | -2.85
71 | O=C(Nc1ccc2c(c1)OCO2)c1cnn2c1NC(c1ccco1)CC2C(F)(F)F (stereo not drawn) | -5.12
72 | COc1ccc(-c2[nH]ncc2CN(C)Cc2ccccn2)c(OC)c1 | 4.69

Row | Compound | inhibition [%]
73 | O=C(NCc1ccccn1)c1cc2c(ccc3ccccc32)oc1=O | -2.34
74 | CCOC(=O)N1CCC(N2Cc3cccc(C(=O)Nc4cc(F)ccc4F)c3C2=O)CC1 | -1.17
75 | CCOC(=O)c1ccccc1NC(=O)c1cccc2c1C(=O)N(C1CCN(C(=O)OCC)CC1)C2 | -3.66
76 | O=C1CCCC2=C1C(c1ccccc1)C1C(=O)c3ccccc3C1=N2 (stereo not drawn) | 0.55
77 | Cc1ccc(C2C3=C(CCCC3=O)N=C3c4ccccc4C(=O)C32)cc1 (stereo not drawn) | 4.41
78 | CCO[C@@H]1OC(C(=O)NCc2ccccc2)=C[C@H](C)[C@H]1CCCO | 0.33
79 | CCOC(=O)CSC1=C(C#N)C(c2ccccc2C)C2=C(CCCC2=O)N1 (stereo not drawn) | -2.12
80 | CCOC(=O)CSC1=C(C#N)C(C)C2=C(CCCC2=O)N1 (stereo not drawn) | 10.6
81 | Clc1cccc(CN2CCSCC2)c1Cl | 5.96
82 | COc1ccc(/C=C/c2c(-c3cccc(C)c3)oc3ccc(N4CCOCC4)cc23)cc1 | -2.46
83 | O=C(OCc1ccc(O)cc1)c1c(-c2ccsc2)oc2ccc(N3CCOCC3)cc12 | -0.88
84 | COc1ccc(-c2noc(-c3ccco3)n2)cc1OC | -0.61
85 | COc1ccc(-c2cc(C(=O)O)c3c(C)nn(-c4ccccn4)c3n2)cc1 | 10.2
86 | CCOC(=O)c1cc(-c2ccncc2)nc2c1c(C)nn2-c1ccccn1 | 0.76
87 | O=C(NC1CCCC1)C(c1ccncc1)N(C(=O)c1csnn1)C1CCCC1 (stereo not drawn) | 3.35
88 | Cc1nnsc1S(=O)(=O)c1ccccc1 | -0.59
89 | Nc1nc(-c2ccc(Cl)cc2)c(S(=O)(=O)c2ccccc2)s1 | -1.98
90 | COc1ccc(N(CC(=O)NC2CCCC2)S(=O)(=O)c2c(C)[nH]c(=O)[nH]c2=O)cc1 | -3.45
91 | Cc1ccc(OCCNC(=O)CNC(=O)c2ccc(C)cc2)cc1 | 5.29
92 | Cc1ccc(OCc2cc(C(=O)N(C)Cc3nccn3C)no2)cc1C | 8.06
93 | Cc1cc(CN(C)C(=O)c2cc(COc3ccc(C)c(C)c3)on2)on1 | 7.13
